Records with an inconclusive call do not appear. Entries that show only a call come without a potency. Calls of active or inactive are those of the source. The call rests on the fitted dose curve; in most records, active means well fitted inhibition curve with a large enough effect; inconclusive means small, poorly fitted or top-dose-only effect, or effect the other way; inactive means flat fitted curve, though single readings scatter.

For the assay, the target named is Menin (Homo sapiens) (UniProt O00255). Description: Confirmation of Inhibitors Targeting the Menin-MLL Interaction in MLL Related Leukemias: Confirmation in an HTRF (commercial TR-FRET) Assay using His-tagged menin and biotin-labeled MLL peptide. Particulars: His-menin / biotin-MLL peptide binding; series mostly up to 126 µM. The gist of the method: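 HTRF: His6-menin (200 nM) and biotin-MLL-w.t. peptide (80 nM) preincubated 15 min, then compounds 1 hr at ambient, before Eu-cryptate anti-His (3.5 nM) and streptavidin-XL665 (10 nM) for 1 h; 50 mM Tris-HCl pH 7.5, 50 mM NaCl, 1 mM DTT, BSA.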
Menin (Homo sapiens), sequence (O00255 whole entry, looked up): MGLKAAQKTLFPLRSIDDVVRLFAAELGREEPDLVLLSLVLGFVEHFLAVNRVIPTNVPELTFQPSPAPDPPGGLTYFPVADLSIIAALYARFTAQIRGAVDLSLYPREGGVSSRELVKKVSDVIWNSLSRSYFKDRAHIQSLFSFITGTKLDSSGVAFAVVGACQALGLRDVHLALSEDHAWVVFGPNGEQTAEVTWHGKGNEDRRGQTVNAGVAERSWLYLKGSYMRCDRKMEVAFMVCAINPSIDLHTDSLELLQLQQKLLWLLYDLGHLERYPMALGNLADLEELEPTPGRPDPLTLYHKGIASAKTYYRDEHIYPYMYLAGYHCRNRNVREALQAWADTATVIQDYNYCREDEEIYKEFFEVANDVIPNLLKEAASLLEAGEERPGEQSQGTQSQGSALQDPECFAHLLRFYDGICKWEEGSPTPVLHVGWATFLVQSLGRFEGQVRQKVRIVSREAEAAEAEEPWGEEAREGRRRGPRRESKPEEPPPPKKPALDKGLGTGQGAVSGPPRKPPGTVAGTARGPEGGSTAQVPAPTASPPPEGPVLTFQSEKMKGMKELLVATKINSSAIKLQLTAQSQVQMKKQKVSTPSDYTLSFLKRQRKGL
For `CN[C@H]1[C@H](O)[C@@H](O[C@@H]2[C@H](O)[C@@H](O[C@H]3OC(CN)=CC[C@H]3N)[C@@H](N)C[C@H]2N)OC[C@@]1(C)O`, the Potency entry was “inactive”.

For the compound `O=C1CCNc2c(Cl)cc(Cl)cc21`, the Potency result is “inactive”.

Consider `CC1CCCCN1S(=O)(=O)c1ccc(C(=O)Nc2ccccc2-c2nc3ccccc3[nH]2)cc1` (configuration not stated), for which the Potency result was “inactive”.

As to `CCOc1ccc(NC(=O)c2cccc(OC(=S)N3CCC(C)CC3)c2)cc1`, the Potency entry is “inactive”.

For `O=S(=O)(c1ccc(-c2csc(Nc3ccc(Br)cc3)n2)cc1)N1CCCC1`, the Potency entry was “inactive”.

For `O=C(O)c1ccccc1NS(=O)(=O)c1cccc(-n2sc3ccccc3c2=O)c1`, the Potency result is “inactive”.

Regarding `CN(C)CCCNCC(=O)c1c(-c2ccccc2)n(C)c2ccccc12`, the Potency result was “inactive”.

With `O=C(Cn1c(=O)c2c3c(sc2n(Cc2ccccc2)c1=O)CCCC3)NCCO`, the Potency result is “inactive”.

In the case of `CCCn1c(=O)c(C(=O)Nc2ccccc2C(=O)OCC)c(O)c2ccccc21`, the Potency result is “inactive”.

As to `NC(=O)c1cc2ccccc2o/c1=N/NC(=O)c1cccc(F)c1`, the Potency entry is “inactive”.

For `CC(c1ccccc1)c1nnc(NC(=O)Nc2ccccc2F)s1` (configuration not stated), the Potency entry was “inactive”.

As to `COc1cc(OC)c2ccc(=O)oc2c1C(CCN1CCOCC1)c1ccc(N(C)C)cc1` (configuration not stated), the Potency entry was “inactive”.

As for `Cc1ccc2nc(-c3ccc(NC(=O)COC(=O)c4ccc(Br)o4)cc3)sc2c1`, the Potency result is “inactive”.

`O=C(c1cc2c(=O)n3ccccc3nc2s1)N1CCOCC1`: the Potency result was “inactive”.

With `Cc1nc(N2CCN(C)CC2)c2c3c(sc2n1)CCCC3`, the Potency result is “inactive”.

With `COc1cccc(NC(=O)N2CCCc3ccccc32)c1`, the Potency result was “inactive”.

In the case of `COc1ccc(NC(=O)N2CC[C@@]3(CCCN(C(=O)c4csnn4)C3)C2)cc1`, the Potency result was “inactive”.

These data come from PubChem BioAssay AID2778 (National Center for Advancing Translational Sciences (NCATS), 2010).
